In PubChem BioAssay (NCI):
About 79,000 compounds went through this panel and 15% of them were active in at least one assay; those are over-represented in the sample as a whole. Activity calls are given as the source filed them. Cut-off read from the data, not from the text of the source: active = growth inhibition above about 70%; inactive = the rest.

How the values were obtained:
[1] = NCI Yeast Anticancer Drug Screen. Data for the wt1 strain (AID 149);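 note: 0% = growth of vehicle-treated wt1 cultures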; conditions: S. cerevisiae wt1 strain (SPY 50644) growth inhibition, hits give high values
Procedure, shortened: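 wt1 strain grown with compound or vehicle; inhibition taken from the growth difference.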

[2] = NCI Yeast Anticancer Drug Screen. Data for the rad50EPP+ strain (AID 151);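 note: 0% = growth of vehicle-treated control cultures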; conditions: S. cerevisiae rad50 mutant strain, hits give high values
Procedure, shortened: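 Compounds were applied to the rad50EPP+ yeast strain, which bears a defined DNA repair alteration, and growth inhibition was determined relative to vehicle-treated cultures.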

[3] = NCI Yeast Anticancer Drug Screen. Data for the rad50 strain (AID 155);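 note: 0% = growth of vehicle-only cultures of the same strain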; conditions: S. cerevisiae rad50 strain growth inhibition, hits give high values
Procedure, shortened: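 DNA repair mutant yeast, compound exposure, growth read-out; inhibition is taken relative to vehicle.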

[4] = NCI Yeast Anticancer Drug Screen. Data for the mec2-1 strain (AID 157); conditions: S. cerevisiae mec2-1 strain, hits give high values
Procedure, shortened: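 Strain: mec2-1 (DNA repair/cell cycle alteration). Compound exposure, then growth measured; inhibition expressed relative to vehicle.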

[5] = NCI Yeast Anticancer Drug Screen. Data for the rad14 strain (AID 159);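 note: 0% = growth of vehicle-treated control cultures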; conditions: S. cerevisiae rad14 strain growth inhibition, hits give high values
Procedure, shortened: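 DNA repair-defective yeast, compound-exposed; % growth inhibition derived by comparison with vehicle-treated controls.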

[6] = NCI Yeast Anticancer Drug Screen. Data for the sgs1 mgt1 strain (AID 161);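 note: 0% = growth of cultures given vehicle only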; conditions: S. cerevisiae sgs1 mgt1 strain, hits give high values
Procedure, shortened: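 Test agents were incubated with a DNA-repair-mutant yeast strain. Growth was then read and compared against vehicle-treated controls.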

[7] = NCI Yeast Anticancer Drug Screen. Data for the cln2 rad14 strain (AID 165);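 note: 0% = growth equal to vehicle treated cultures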; conditions: S. cerevisiae cln2 rad14 strain, hits give high values
Procedure, shortened: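 Compounds are applied to the cln2 rad14 yeast strain, and growth is then compared with that of vehicle-treated cultures to give inhibition.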

[8] = NCI Yeast Anticancer Drug Screen. Data for the bub3 strain (AID 167); conditions: S. cerevisiae bub3 mutant strain, hits give high values
Procedure, shortened: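 In this screen, a yeast mutant lacking normal mitotic checkpoint function is challenged with compound. Relative growth versus vehicle gives the inhibition value.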

[9] = NCI Yeast Anticancer Drug Screen. Data for the wt2 strain (AID 169);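 note: 0% = growth of vehicle-treated yeast cultures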; conditions: S. cerevisiae wt2 strain growth inhibition, hits give high values
Procedure, shortened: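 This strain belongs to a panel of yeast strains with defined genetic alterations in DNA damage repair or cell cycle control. Compounds are applied, and growth inhibition is measured against vehicle-treated cultures.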

[10] = NCI Yeast Anticancer Drug Screen. Data for the mlh1 strain (AID 171);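 note: 0% = growth of vehicle-treated control cultures of the same strain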; conditions: S. cerevisiae mlh1 strain growth inhibition, hits give high values
Procedure, shortened: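 Growth of the mutant yeast strain after compound exposure, expressed as inhibition relative to vehicle-only controls.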

[11] = NCI Yeast Anticancer Drug Screen. Data for the sgs1 strain (AID 173);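 note: 0% = growth of vehicle-only control cultures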; conditions: S. cerevisiae sgs1 mutant, hits give high values
Procedure, shortened: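 Growth of a yeast strain bearing a defined genetic alteration is measured after compound treatment. Inhibition is expressed relative to vehicle-only controls.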

[12] = NCI Yeast Anticancer Drug Screen. Data for the mlh1 rad18 strain (AID 175); conditions: S. cerevisiae mlh1 rad18 strain growth inhibition, hits give high values
Procedure, shortened: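 Read-out is yeast growth inhibition, calculated against vehicle-only controls. The compound was applied to a strain engineered with DNA damage repair alterations.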

[13] = NCI Yeast Anticancer Drug Screen. Data for the rad18 strain (AID 177); conditions: S. cerevisiae rad18 mutant growth inhibition, hits give high values
Procedure, shortened: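 Growth of the mutant yeast strain after compound exposure, normalised to vehicle-only cultures.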

[14] = at 5.0 µM (retest, dose inferred, filed as 0.5)
[15] = at 50.0 µM (retest, dose inferred, filed as 5.0)

Measured: growth inhibition

CCOC(=O)C1=C(C)NC(C)=C(C(=O)OCC)C1c1ccc(Cl)cc1
inactive: [1]; at 1.2 µM -23% | [1]; at 3.7 µM -10% | [1]; at 11.0 µM 33% | [1]; at 33.0 µM 60% | [2]; at 1.2 µM 6% | [2]; at 3.7 µM 4% | [2]; at 11.0 µM 16% | [2]; at 33.0 µM 0% | [2]; at 100.0 µM -8% | [3]; at 1.2 µM 14% | [3]; at 3.7 µM 35% | [4]; at 1.2 µM -9% | [4]; at 3.7 µM -5% | [5]; at 1.2 µM -14% | [5]; at 3.7 µM -6% | [6]; [14] -1% | [7]; [14] 27% | [8]; at 1.2 µM 20% | [8]; at 3.7 µM 44% | [8]; [14] 47% | [9]; at 1.2 µM -3% | [9]; at 3.7 µM -10% | [10]; at 1.2 µM -27% | [10]; at 3.7 µM -9% | [10]; at 11.0 µM 44% | [11]; at 1.2 µM 13% | [11]; at 3.7 µM 19% | [13]; at 1.2 µM 4% | [13]; at 3.7 µM 14%
active: [1]; at 100.0 µM 94% | [3]; [14] 98% | [3]; at 11.0 µM 93% | [3]; at 33.0 µM 88% | [3]; [15] 100% | [3]; at 50.0 µM 90.2% | [3]; at 100.0 µM 89% | [4]; [14] 99% | [4]; at 11.0 µM 70% | [4]; at 33.0 µM 70% | [4]; [15] 99% | [4]; at 50.0 µM 91.5% | [4]; at 100.0 µM 92% | [5]; at 11.0 µM 85% | [5]; at 33.0 µM 82% | [5]; at 100.0 µM 93% | [6]; [15] 98% | [7]; [15] 98% | [8]; at 11.0 µM 85% | [8]; at 33.0 µM 81% | [8]; [15] 98% | [8]; at 100.0 µM 93% | [9]; at 11.0 µM 74% | [9]; at 33.0 µM 85% | [9]; at 100.0 µM 96% | [10]; at 33.0 µM 84% | [10]; at 100.0 µM 92% | [11]; at 11.0 µM 73% | [11]; at 33.0 µM 89% | [11]; at 100.0 µM 95% | [12]; [14] 100% | [12]; [15] 100% | [12]; at 50.0 µM 90.2% | [13]; at 11.0 µM 93% | [13]; at 33.0 µM 89% | [13]; at 100.0 µM 92%
